The panel holds about 83,000 compounds, 20% with a hit somewhere; the sample as a whole holds those more often.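 Assay: single dose, 48 h. Readout: percent growth (0 = no net growth; negative = cell death). Active: <10.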 Active and inactive are the calls of the source.
System: SF-268 CNS
Assay: NCI-60 one-dose screen, 48 h (100 = growth as untreated, 0 = no growth, -100 = all killed)
Conditions: 10 µM unless noted

Question: How did the growth turn out when `COc1ccc(C2CC(c3ccc(OC)c(OC)c3)=NN2C(=O)c2cc(OC)c(OC)c(OC)c2)c(OC)c1` (centres undefined) was run?
Answer: 82% (inactive)

Question: `CCOC(=O)c1c2c(c(C)n1Cc1ccc(OC)cc1)-c1nc(N)ncc1CC2` was tested. Which growth did it give?
Answer: 110% (inactive)

Question: How did the growth turn out when `O=C1N(C2CCCCC2)C(=O)N1C1CCCCC1` was run?
Answer: 65.3% (inactive)

Question: With `O=c1ccn(C2OC(CO)C(O)C2F)c(=O)[nH]1` (centres undefined) as the compound, how does the growth read?
Answer: 111% (inactive)

Question: With `CCCn1cnc2c1c(=O)n(CCCCC(C)=O)c(=O)n2C` as the compound, how does the growth read?
Answer: 99.3% (inactive)

Question: How did the growth turn out when `CCCCc1nc(Cl)c(CO)n1Cc1ccc(-c2ccccc2-c2nn[nH]n2)cc1` was run?
Answer: 115% (inactive)

Question: With `COc1ccc(C2CC(c3cccc(Nc4ccnc5cc(Cl)ccc45)c3)=NN2C=O)cc1` (centres undefined) as the compound, how does the growth read?
Answer: 44.5% (inactive)

Question: For `O=c1c(O)cccn1CCCNCCCN(CCCn1cccc(O)c1=O)CCCn1cccc(O)c1=O`, which growth is on record?
Answer: 94% (inactive)

Question: `COc1ccc2nc(-c3ccc(-n4cncc4-c4ccc(OC)c(N)c4)cc3)sc2c1` was tested. Which growth did it give?
Answer: 109% (inactive)

Question: How did the growth turn out when `Cc1cc(NC(=O)Nc2cc(Cl)ccc2C)no1` was run?
Answer: 100% (inactive)

Question: With `O=C1NCN(c2ccccc2)C12CCN(CCCC(c1ccc(F)cc1)c1ccc(F)cc1)CC2` as the compound, how does the growth read?
Answer: 71.4% (inactive)

Question: With `CCC(O)C(C)(C)C` (centres undefined) as the compound, how does the growth read?
Answer: 113% (inactive)

Question: `COc1ncc(-c2ccc3nccc(C#CCN4CCN(S(C)(=O)=O)CC4)c3c2)cc1NS(=O)(=O)c1ccc(F)cc1F` was tested. Which growth did it give?
Answer: 6.1% (active)

Question: `O=C(Nc1ccc(Cl)cc1)c1cc2c(cc1O)[nH]c1ccccc12` was tested. Which growth did it give?
Answer: 34.4% (inactive)

Question: Which growth does the source give for `O=C1c2ccccc2C(=O)c2c1cccc2-n1nnc2ccccc21` here?
Answer: 103% (inactive)

Question: How did the growth turn out when `Cc1nn(-c2ccccc2)c2c1oc(=O)c1cc(Cl)ccc12` was run?
Answer: 90.6% (inactive)

Question: `CCC1=C(c2ccc(OC)cc2)C(C)(C)Oc2c1ccc(O)c2CN1CCCC1` was tested. Which growth did it give?
Answer: 54.3% (inactive)

Question: `O=C(NCCc1ccccc1)C1CCC(=O)N1Cc1ccc(Br)cc1` (centres undefined) was tested. Which growth did it give?
Answer: 106% (inactive)

Question: For `N#Cc1ccc(NC(=O)Nc2ccc(Oc3ccc(NC(=O)Nc4ccc(C#N)cc4)cc3)cc2)cc1`, which growth is on record?
Answer: 42.1% (inactive)

Question: With `COc1ccc2c(c1)C(=O)c1c-2c(OCCN(C)C)nc2cc(OC)ccc12` as the compound, how does the growth read?
Answer: 35.7% (inactive)

Question: `O=C(Nc1cccc([N+](=O)[O-])c1)c1cccc(C(=O)Nc2cccc([N+](=O)[O-])c2)c1` was tested. Which growth did it give?
Answer: 30.2% (inactive)

Question: How did the growth turn out when `CCCCCCCCCCCCCCCCCC1=NC(C)(C)CN1CCO` was run?
Answer: -67.1% (active)

Question: How did the growth turn out when `COc1ccc(OC)c(NC(=O)c2cc3oc4ccccc4c3cc2O)c1` was run?
Answer: 87.9% (inactive)

Question: `CN1C(=O)/C(=C/c2nc(-c3cccc(F)c3)n3ccccc23)c2ccccc21` was tested. Which growth did it give?
Answer: 92% (inactive)

Question: `O=C(CN1CCCCC1)Sc1nnc2sc3ccccc3n12` was tested. Which growth did it give?
Answer: 102% (inactive)

Question: With `C[C@]12CC[C@@H]3c4ccc(O)c([N+](=O)[O-])c4CC[C@H]3[C@@H]1CC[C@@H]2NS(=O)(=O)c1cccc(Br)c1` as the compound, how does the growth read?
Answer: 36.2% (inactive)

Question: With `Cc1ccsc1/C=C/C1=NCCCN1C` as the compound, how does the growth read?
Answer: 111% (inactive)

Question: How did the growth turn out when `CCCCCCCCCCSc1ncnc2nc[nH]c12` was run?
Answer: 83.7% (inactive)

Question: For `C[n+]1c2ccccc2c(NC2CCNCC2)c2[nH]c3ccccc3c21`, which growth is on record?
Answer: -31% (active)

Question: For `COc1cccc2c1O/C(=C\c1c([N+](=O)[O-])ncn1C)C2=O`, which growth is on record?
Answer: 98.3% (inactive)

Question: How did the growth turn out when `CC[C@@H]1OC(=O)[C@H](C)[C@@H](O[C@H]2C[C@@](C)(OC)[C@@H](O)[C@H](C)O2)[C@H](C)[C@@H](O[C@@H]2O[C@H](C)C[C@H](N(C)C)[C@H]2O)[C@](C)(O)C[C@@H](C)[C@@H]2N[C@@H](COCCOC)O[C@H]([C@H]2C)[C@]1(C)O` was run?
Answer: 112% (inactive)

Question: For `O=C1C[C@@H]2/C(=C(O)\C=C\c3ccccc3)C(=O)C=C[C@@H]2O1`, which growth is on record?
Answer: 11.6% (inactive)

Question: How did the growth turn out when `Cc1cc2c(cc1[N+](=O)[O-])NC(CNC(C)C)CC2` (centres undefined) was run?
Answer: 95.1% (inactive)

Question: How did the growth turn out when `CCCCN(CCCC)CCCOC(=O)c1ccc(N)cc1` was run?
Answer: 96.3% (inactive)

Question: Which growth does the source give for `C=C(C[C@](O)(C(=O)/C=C/c1ccc(Cl)cc1)C(=O)OC)c1ccccc1` here?
Answer: 87.4% (inactive)

Question: With `CCN1C[C@@H](C)n2c(c(O)c3c(=O)n(Cc4ccc(F)c(Cl)c4)nc(C(=O)NC)c32)C1=O` as the compound, how does the growth read?
Answer: 23.2% (inactive)

Question: How did the growth turn out when `Cc1nnc(Nc2ccc(NC(=O)Nc3ccc(Cl)cc3)cc2)c2ccccc12` was run?
Answer: 48.7% (inactive)

System: SF-295 CNS
Assay: as above
Conditions: 10 µM unless noted

Question: Which growth does the source give for `COc1ccc(C2CC(c3ccc(OC)c(OC)c3)=NN2C(=O)c2cc(OC)c(OC)c(OC)c2)c(OC)c1` (centres undefined) here?
Answer: 31% (inactive)

Question: With `CCOC(=O)c1c2c(c(C)n1Cc1ccc(OC)cc1)-c1nc(N)ncc1CC2` as the compound, how does the growth read?
Answer: 104% (inactive)

Question: With `O=C1N(C2CCCCC2)C(=O)N1C1CCCCC1` as the compound, how does the growth read?
Answer: -27.9% (active)

Question: With `O=c1ccn(C2OC(CO)C(O)C2F)c(=O)[nH]1` (centres undefined) as the compound, how does the growth read?
Answer: 105% (inactive)

Question: With `CCCn1cnc2c1c(=O)n(CCCCC(C)=O)c(=O)n2C` as the compound, how does the growth read?
Answer: 118% (inactive)

Question: How did the growth turn out when `CCCCc1nc(Cl)c(CO)n1Cc1ccc(-c2ccccc2-c2nn[nH]n2)cc1` was run?
Answer: 99.9% (inactive)

Question: With `COc1ccc(C2CC(c3cccc(Nc4ccnc5cc(Cl)ccc45)c3)=NN2C=O)cc1` (centres undefined) as the compound, how does the growth read?
Answer: 2.43% (active)

Question: Which growth does the source give for `O=c1c(O)cccn1CCCNCCCN(CCCn1cccc(O)c1=O)CCCn1cccc(O)c1=O` here?
Answer: 102% (inactive)

Question: With `COc1ccc2nc(-c3ccc(-n4cncc4-c4ccc(OC)c(N)c4)cc3)sc2c1` as the compound, how does the growth read?
Answer: 99.8% (inactive)

Question: With `Cc1cc(NC(=O)Nc2cc(Cl)ccc2C)no1` as the compound, how does the growth read?
Answer: 112% (inactive)

Question: For `O=C1NCN(c2ccccc2)C12CCN(CCCC(c1ccc(F)cc1)c1ccc(F)cc1)CC2`, which growth is on record?
Answer: 17.1% (inactive)

Question: How did the growth turn out when `CCC(O)C(C)(C)C` (centres undefined) was run?
Answer: 97% (inactive)

Question: `COc1ncc(-c2ccc3nccc(C#CCN4CCN(S(C)(=O)=O)CC4)c3c2)cc1NS(=O)(=O)c1ccc(F)cc1F` was tested. Which growth did it give?
Answer: 13% (inactive)

Question: How did the growth turn out when `O=C(Nc1ccc(Cl)cc1)c1cc2c(cc1O)[nH]c1ccccc12` was run?
Answer: -43% (active)

Question: For `O=C1c2ccccc2C(=O)c2c1cccc2-n1nnc2ccccc21`, which growth is on record?
Answer: 120% (inactive)

Question: How did the growth turn out when `Cc1nn(-c2ccccc2)c2c1oc(=O)c1cc(Cl)ccc12` was run?
Answer: 109% (inactive)

Question: With `CCC1=C(c2ccc(OC)cc2)C(C)(C)Oc2c1ccc(O)c2CN1CCCC1` as the compound, how does the growth read?
Answer: -44% (active)

Question: How did the growth turn out when `O=C(NCCc1ccccc1)C1CCC(=O)N1Cc1ccc(Br)cc1` (centres undefined) was run?
Answer: 106% (inactive)

Question: With `N#Cc1ccc(NC(=O)Nc2ccc(Oc3ccc(NC(=O)Nc4ccc(C#N)cc4)cc3)cc2)cc1` as the compound, how does the growth read?
Answer: 23.7% (inactive)

Question: For `COc1ccc2c(c1)C(=O)c1c-2c(OCCN(C)C)nc2cc(OC)ccc12`, which growth is on record?
Answer: 31.8% (inactive)

Question: For `O=C(Nc1cccc([N+](=O)[O-])c1)c1cccc(C(=O)Nc2cccc([N+](=O)[O-])c2)c1`, which growth is on record?
Answer: 67.3% (inactive)

Question: `CCCCCCCCCCCCCCCCCC1=NC(C)(C)CN1CCO` was tested. Which growth did it give?
Answer: -2.44% (active)

Question: How did the growth turn out when `COc1ccc(OC)c(NC(=O)c2cc3oc4ccccc4c3cc2O)c1` was run?
Answer: 92% (inactive)

Question: With `CN1C(=O)/C(=C/c2nc(-c3cccc(F)c3)n3ccccc23)c2ccccc21` as the compound, how does the growth read?
Answer: 87.4% (inactive)

Question: With `O=C(CN1CCCCC1)Sc1nnc2sc3ccccc3n12` as the compound, how does the growth read?
Answer: 110% (inactive)

Question: For `C[C@]12CC[C@@H]3c4ccc(O)c([N+](=O)[O-])c4CC[C@H]3[C@@H]1CC[C@@H]2NS(=O)(=O)c1cccc(Br)c1`, which growth is on record?
Answer: 53.2% (inactive)

Question: How did the growth turn out when `Cc1ccsc1/C=C/C1=NCCCN1C` was run?
Answer: 95.6% (inactive)

Question: Which growth does the source give for `CCCCCCCCCCSc1ncnc2nc[nH]c12` here?
Answer: 68.7% (inactive)

Question: How did the growth turn out when `C[n+]1c2ccccc2c(NC2CCNCC2)c2[nH]c3ccccc3c21` was run?
Answer: 13.6% (inactive)

Question: With `COc1cccc2c1O/C(=C\c1c([N+](=O)[O-])ncn1C)C2=O` as the compound, how does the growth read?
Answer: 98.2% (inactive)

Question: For `CC[C@@H]1OC(=O)[C@H](C)[C@@H](O[C@H]2C[C@@](C)(OC)[C@@H](O)[C@H](C)O2)[C@H](C)[C@@H](O[C@@H]2O[C@H](C)C[C@H](N(C)C)[C@H]2O)[C@](C)(O)C[C@@H](C)[C@@H]2N[C@@H](COCCOC)O[C@H]([C@H]2C)[C@]1(C)O`, which growth is on record?
Answer: 110% (inactive)

Question: How did the growth turn out when `O=C1C[C@@H]2/C(=C(O)\C=C\c3ccccc3)C(=O)C=C[C@@H]2O1` was run?
Answer: 71.2% (inactive)

Question: Which growth does the source give for `Cc1cc2c(cc1[N+](=O)[O-])NC(CNC(C)C)CC2` (centres undefined) here?
Answer: 102% (inactive)

Question: How did the growth turn out when `CCCCN(CCCC)CCCOC(=O)c1ccc(N)cc1` was run?
Answer: 84.5% (inactive)

Question: For `C=C(C[C@](O)(C(=O)/C=C/c1ccc(Cl)cc1)C(=O)OC)c1ccccc1`, which growth is on record?
Answer: 98.9% (inactive)

Question: `CCN1C[C@@H](C)n2c(c(O)c3c(=O)n(Cc4ccc(F)c(Cl)c4)nc(C(=O)NC)c32)C1=O` was tested. Which growth did it give?
Answer: 0.0694% (active)

Question: How did the growth turn out when `Cc1nnc(Nc2ccc(NC(=O)Nc3ccc(Cl)cc3)cc2)c2ccccc12` was run?
Answer: 4.8% (active)
